Laboratory results taken from PubChem BioAssay AID1159580 (chemical genetic matrix, 2015).
The campaign covered roughly 5,500 compounds. About 2,000 (36%) were called active. About 18% were inconclusive and are not listed. Cut-off read from the data, not from the text of the source: active = normalized growth mostly below about 0.91 (no sharp cut-off); inconclusive = no clear call, values can overlap the other calls; inactive = mostly above about 0.92. The list shows a part of the results.

Assay: chemical genetic growth profiling, strain panel (AID 1159580);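 note: tested at 20 µM; growth read once vehicle control cultures reached saturation at 30 °C; 1 = growth at the plate median or of vehicle wells; lower values mean less growth of the strain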
Settings: S. cerevisiae deletion strains, growth OD

Measured: normalized growth

CCCCCCCCCCC[C@@H](C[C@H]1OC(=O)[C@H]1CCCCCC)OC(=O)[C@@H](CC(C)C)NC=O
inactive: locus YAL013W, strain DEP1, stronger effect = lower value 1.05 | locus YAL021C, strain ccr4, stronger effect = lower value 1.01 | locus YAL026C, strain drs2, stronger effect = lower value 1.05 | locus YAL030W, strain snc1, stronger effect = lower value 1.03 | locus YBL061C, strain skt5, stronger effect = lower value 1.02 | locus YBR009C, strain hhf1, stronger effect = lower value 1.04 | locus YBR021W, strain FUR4, stronger effect = lower value 1.05 | locus YBR023C, strain chs3, stronger effect = lower value 0.994 | locus YBR171W, strain sec66, stronger effect = lower value 1.06 | locus YBR229C, strain ROT2, stronger effect = lower value 1.02 | locus YBR231C, strain swc5, stronger effect = lower value 0.965 | locus YBR279W, strain paf1, stronger effect = lower value 1 | locus YCL011C, strain gbp2, stronger effect = lower value 1.05 | locus YCL016C, strain dcc1, stronger effect = lower value 1.01 | locus YCL029C, strain bik1, stronger effect = lower value 1.03 | locus YCL061C, strain MRC1, stronger effect = lower value 1.05 | locus YCL069W, strain vba3, stronger effect = lower value 1.05 | locus YCR088W, strain abp1, stronger effect = lower value 1.02 | locus YDL005C, strain med2, stronger effect = lower value 1.03 | locus YDL035C, strain GPR1, stronger effect = lower value 1.05 | locus YDL040C, strain nat1, stronger effect = lower value 1 | locus YDL074C, strain BRE1, stronger effect = lower value 1.05 | locus YDL101C, strain DUN1, stronger effect = lower value 1.02 | locus YDL134C, strain PPH21, stronger effect = lower value 1.02 | locus YDL185W, strain tfp1, stronger effect = lower value 0.992 | locus YDL192W, strain arf1, stronger effect = lower value 1.03 | locus YDR001C, strain nth1, stronger effect = lower value 1.05 | locus YDR069C, strain doa4, stronger effect = lower value 1.02 | locus YDR101C, strain arx1, stronger effect = lower value 1.03 | locus YDR137W, strain rgp1, stronger effect = lower value 0.978 | locus YDR150W, strain NUM1, stronger effect = lower value 1.06 | locus YDR159W, strain sac3, stronger effect = lower value 1.01 | locus YDR162C, strain NBP2, stronger effect = lower value 1.02 | locus YDR195W, strain ref2 1.02 | locus YDR297W, strain sur2, stronger effect = lower value 1.04 | locus YDR318W, strain mcm21, stronger effect = lower value 1.01 | locus YDR334W, strain swr1, stronger effect = lower value 1.03 | locus YDR335W, strain msn5, stronger effect = lower value 1.05 | locus YDR388W, stronger effect = lower value 1.02 | locus YDR392W, strain spt3, stronger effect = lower value 1.1 | locus YDR502C, strain sam2, stronger effect = lower value 1.03 | locus YEL003W, strain gim4, stronger effect = lower value 1.02 | locus YEL037C, strain rad23, stronger effect = lower value 1.06 | locus YEL061C, strain CIN8 (second series), stronger effect = lower value 1.04 | locus YEL061C, strain CIN8, stronger effect = lower value 1.01 | locus YER015W, strain faa2, stronger effect = lower value 1.02 | locus YER016W, strain bim1, stronger effect = lower value 1.01 | locus YER110C, stronger effect = lower value 1.02 | locus YER111C, strain swi4, stronger effect = lower value 1.06 | locus YER155C, strain BEM2 (second series), stronger effect = lower value 1.07 | locus YER155C, strain BEM2, stronger effect = lower value 1.03 | locus YER167W, strain BCK2, stronger effect = lower value 1.02 | locus YFR010W, strain ubp6, stronger effect = lower value 1.05 | locus YGL078C, strain dbp3, stronger effect = lower value 1.03 | locus YGL086W, strain mad1, stronger effect = lower value 1.01 | locus YGL167C, strain pmr1, stronger effect = lower value 0.994 | locus YGL173C, strain kem1, stronger effect = lower value 1.04 | locus YGL227W, strain vid30, stronger effect = lower value 1.02 | locus YGL240W, strain doc1, stronger effect = lower value 1.06 | locus YGL248W, strain PDE1, stronger effect = lower value 1.03 | locus YGL253W, strain hxk2, stronger effect = lower value 1.04 | locus YGR078C, strain PAC10, stronger effect = lower value 1.05 | locus YGR135W, strain pre9, stronger effect = lower value 1.02 | locus YGR252W, strain gcn5, stronger effect = lower value 1.08 | locus YHR013C, strain ard1, stronger effect = lower value 1.03 | locus YHR027C, strain rpn1, stronger effect = lower value 1.05 | locus YHR030C, strain SLT2, stronger effect = lower value 1.04 | locus YHR079C, strain IRE1 (second series), stronger effect = lower value 1 | locus YHR094C, strain hxt1, stronger effect = lower value 1 | locus YHR129C, strain ARP1, stronger effect = lower value 1.04 | locus YHR142W, strain chs7, stronger effect = lower value 1.04 | locus YHR200W, strain rpn10, stronger effect = lower value 1.03 | locus YIL066C, strain RNR3, stronger effect = lower value 1.03 | locus YIL073C, strain SPO22, stronger effect = lower value 1.06 | locus YIL125W, strain kgd1, stronger effect = lower value 1 | locus YIR030C, strain dcg1, stronger effect = lower value 1.03 | locus YJL092W, strain hpr5, stronger effect = lower value 1.04 | locus YJL095W, strain BCK1 (second series), stronger effect = lower value 1.03 | locus YJL095W, strain BCK1, stronger effect = lower value 1.05 | locus YJL115W, strain asf1, stronger effect = lower value 1.06 | locus YJL129C, strain trk1, stronger effect = lower value 1.04 | locus YJL134W, strain LCB3, stronger effect = lower value 1.02 | locus YJL154C, strain vps35, stronger effect = lower value 1.07 | locus YJL164C, strain tpk1, stronger effect = lower value 1.04 | locus YJL166W, strain qcr8, stronger effect = lower value 1.04 | locus YJL168C, strain set2, stronger effect = lower value 1 | locus YJL187C, strain SWE1 (second series), stronger effect = lower value 1.03 | locus YJL187C, strain SWE1, stronger effect = lower value 1.04
